# Most compounds without a hit are left out; they make up all but 9.5% or so of the library.
# RE007 growth inh – less growth of the S. pombe RE007 Vpr strain; actives 0.21% (n = 360,000); Potency, µM (series often up to 92.2 µM), inactives show at the highest dose activity change, negative = less growth, usual class: inhibitors; S. pombe RE007 Vpr strain, BacTiter-Glo ATP luminescence, 24 h; active means well fitted falling curve with a large enough effect; inconclusive means small, poorly fitted or top-dose-only effect; inactive means no such curve, though single readings can be large or run the other way; further: on the % scale 0 is the no-effect control and ±100 the full control effect; nearly all actives have a fitted effect of over 50% in size
#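 Fission yeast RE007 carrying one integrated HIV-1 vpr copy, seeded at OD 0.01 in PMG+AL medium with 23 nL pinned compound. Grown 24 h at 30 degrees; viability read by BacTiter-Glo luminescence after 5 min.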
# Pf growth 48h – P. falciparum growth inhibition at 48 hours (one generation) | AID 504832 | P. falciparum luciferase growth in erythrocytes, 48 h | Potency, µM (top dose mostly 28.7 µM), for the others: at the top dose activity change, negative = inhibition, most hits filed as inhibitors | actives 5.9% (n = 310,000); further: on the % scale 0 is the no-effect control and ±100 the full control effect
#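 Here the parasites carry a stable luciferase gene and grow inside erythrocytes in Albumax-based RPMI medium with compound for one erythrocytic cycle. Activity is scored as loss of luminescent signal.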
# SARS PLpro yeast – inhibitors of SARS-CoV papain-like protease in yeast; Potency, µM (top dose mostly 32.9 µM), for inactives: at the top dose activity, positive = growth rescue, hits mostly activators; AID 485353; actives 0.19% (n = 330,000); S. cerevisiae expressing SARS-CoV PLpro, growth rescue; calls by dose curve; further: 0% is about no effect; nearly all actives have a fitted effect of over 55% in size
# NS1 inh – inhibitors of influenza NS1 protein function; Potency, µM (highest dose often 46.1 µM), for inactives: at the highest dose activity, positive = more growth; actives 0.4% (n = 270,000); calls by dose curve; further: actives are rising curves; nearly all actives have a fitted effect of over 50% in size
#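 Read-out: OD600 growth recovery of NS1-expressing budding yeast. Cells grown overnight at 30C in -URA glucose medium, washed, resuspended and diluted 1:100 in 2% galactose assay medium, pH 6.0. Same strain lacking NS1 served as positive control.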
# Pf growth 96h – inhibits malaria parasite growth, 96 h; P. falciparum luciferase reporter growth, 96 h; actives 6.9% (n = 320,000); AID 504834; Potency, µM (titrated, usually from 28.7 µM), without a hit: top-dose activity change, negative = inhibition, actives largely listed as inhibitors; further: on the % scale 0 is the no-effect control and ±100 the full control effect
#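 Cell-based qHTS: luciferase-tagged P. falciparum in erythrocytes (2% hematocrit, 0.05% parasitemia final) incubated with compounds for 96 hours, 37 C, 5% CO2; luciferase detection reagent then added and luminescence measured.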
# The depositor's hits bear a star; i = inactive; ? = inconclusive; · = no result given; [ ] = another dose, or the depositor's remark. Unless noted, the call rests on the fitted dose curve; in most records, active means well fitted inhibition curve with a large enough effect; inconclusive means small, poorly fitted or top-dose-only effect, or another doubt; inactive means no such curve, though single readings can be large or run the other way. Potency means the concentration at half of the fitted maximal effect.
SMILES,RE007 growth inh,Pf growth 48h,SARS PLpro yeast,NS1 inh,Pf growth 96h
CS(=O)(=O)n1nc(OC(=O)c2cccc3ccccc23)cc1N,2%,20%,-7%,5%,5.2µM*
NNc1nc(Nc2ccc([N+](=O)[O-])cc2)nc(N2CCCCCC2)n1,20%,4.1µM*,-2%,-8%,69%
CCS(=O)(=O)c1nc2ccccc2n1CC(=O)N1CCCCC1,7%,-9%,9%,6%,10µM*
C=CCC[C@@H](Cc1ccc(F)cc1)C(=O)OC[C@H](C)NC(=O)[C@@H](CC=C)CC(=O)N[C@@H](CO)Cc1ccccc1,0%,·,-12%,·,·
Cc1ccccc1C(=O)NCC(=O)OC(C)C(=O)NCc1ccco1 (stereo unspecified),-20%,28%,0%,·,-2%
C#Cc1ccc([C@@H]2C=C(C(=O)N3CCN(Cc4ccc5c(c4)OCO5)CC3)O[C@H](OCCCCO)C2)cc1,-16%,?,0%,-5%,12µM*
CCOc1ccc(N2C(=O)CC(N)C2=O)cc1 (stereo unspecified),7.1µM*,-11%,-119%,-51%,-6%
O=C(NC(=S)Nc1ccc(Br)cn1)c1cncc(Br)c1,-4%,1%,-2%,-7%,13µM*
c1ccc(C2=NN[C@@H]3c4ccccc4-c4ccccc4N3C2)cc1,·,·,·,-3%,·
Cc1ccccc1NC(=O)C1CCN(S(=O)(=O)c2ccc3c(c2)NC(=O)C(C)S3)CC1 (stereo unspecified),-11%,?,0%,14%,?
COc1ccc(CCNCc2ccccc2)cc1,-18%,-8%,2%,?,9%
CCOC(=O)CC1(CCc2ccccc2)Oc2ccccc2O1,11%,·,·,·,·
Cc1cc(Cc2cc(C)cc(C(C)(C)C)c2O)c(O)c(Cc2cc(C)cc(C(C)(C)C)c2O)c1,·,·,·,0%,·
O=C(Nc1nccs1)c1cc2c(s1)CCCCC2,32µM*,·,-30%,-233%,-48%
COc1ccc(CCNC(=O)/C(C#N)=C/c2cccc(OCc3ccccc3)c2)cc1OC,-1%,?,9%,-22%,12µM*
COc1cccc(C2c3c(-c4cc(Cl)c(C)cc4O)n[nH]c3C(=O)N2Cc2cccnc2)c1 (stereo unspecified),37%,·,11%,0%,6.6µM*
COc1ccc(Nc2cc(C(=O)NCCCN3CCOCC3)c3ccccc3n2)cc1OC,-14%,·,4%,-4%,37%
Cc1cc(NC(=O)c2cccc(S(=O)(=O)N3CCCCC3)c2)no1,0%,?,1%,9%,21%
CCn1cc(C(=O)NCCc2ccc(Cl)cc2)c(=O)c2cc(S(=O)(=O)N(C)C)ccc21,2%,?,8%,2%,?
CC(=O)N1CCc2cc(C(=O)CN3CCC(C)CC3)ccc21,-7%,·,-6%,-1%,-22%
Cc1cc(-n2c(C)cc(C(=O)CN3C(=O)NC4(CCCCC4C)C3=O)c2C)no1 (stereo unspecified),7%,2.3µM*,-1%,-1%,-6%
CCOc1ccc(-c2cccc(NC(=O)c3ccco3)c2)nn1,-3%,?,-5%,·,10µM*
C=CCn1c(=O)c2c(nc(-n3nc(C)cc3C)n2C)n(C)c1=O,6%,10µM*,9%,-8%,-1%
COc1cccc(NC(=O)CCC2CCN(C(=O)c3cncs3)CC2)c1,3%,?,51%,?,?
COCCCn1cnnc1SC(C)C(=O)Nc1ccc(S(=O)(=O)N2CCOCC2)cc1 (stereo unspecified),-8%,·,2%,·,·
COc1cc2nc(C3CCC3)nc(N3CCN(c4ccccn4)CC3)c2cc1OC,-13%,?,-2%,-7%,?
COc1ccc(N2CCN(C(=O)c3cccc(NC(=O)c4ccco4)c3)CC2)cc1,-7%,-10%,-1%,-2%,98%
Nc1ncnc2c1ncn2[C@H]1O[C@@H](C(=O)OCCO)[C@@H](O)[C@H]1O,·,·,·,-3%,·
CCc1ccccc1NC(=O)c1ccc(CN2CCC(Cc3ccccc3)CC2)cc1,7%,1µM*,2%,-15%,25%
FC(F)(F)c1cnc(C(c2ccccn2)c2ncn[nH]2)c(Cl)c1 (stereo unspecified),0%,12µM*,1%,·,?
